Results on 41 compounds are retold here after article PMC11062922 (Nature Chemical Biology, 2023).

Design in all cases: species or system human, MV4-11 + K-562 + COLO205 + SK-N-BE2 + OVCAR-8
One assay relates to WEE1. The settings on record: read-out: apparent Kd, n = 1.
The next assay relates to NME2;NME2P1. To be noted: read-out: apparent Kd, n = 1.
The subject of a further assay is SMC4. To be noted: read-out: apparent Kd, n = 1.
The subject of the next assay is BMPR2. To be noted: read-out: apparent Kd, compound concentrations: 100 nM and 1000 nM (sheet 'Samples'), n = 1.
Another assay has as its system DYNC1LI1. To be noted: read-out: apparent Kd, compound concentrations: 100 nM and 1000 nM (sheet 'Samples'), n = 1.
In a further assay the test system is PKN1. To be noted: read-out: apparent Kd, n = 1.
The next assay concerns MET. To be noted: read-out: apparent Kd, n = 1.
The next assay has as its system SPR. To be noted: read-out: apparent Kd, compound concentrations: 100 nM and 1000 nM (sheet 'Samples'), n = 1.
The subject of the next assay is TAOK3. The settings on record: read-out: apparent Kd, compound concentrations: 100 nM and 1000 nM (sheet 'Samples'), n = 1.
The next assay concerns PIM1. To be noted: read-out: apparent Kd, compound concentrations: 100 nM and 1000 nM (sheet 'Samples'), n = 1.
For a further assay, the system named is MAP4K3. The settings on record: read-out: apparent Kd, n = 1.
A further assay has as its system TP53RK. To be noted: read-out: apparent Kd, n = 1.
The test system of a further assay is CIT. To be noted: read-out: apparent Kd, n = 1.
For the next assay, the system named is ADK. To be noted: read-out: apparent Kd, n = 1.
A further assay has as its system CDK9. To be noted: read-out: apparent Kd; compound concentrations:100 nM and 1000 nM (sheet 'Samples'); n = 1.
Another assay concerns PLK1. To be noted: read-out: apparent Kd, n = 1.
Another assay relates to PRKD1. The settings on record: read-out: apparent Kd, n = 1.
A further assay concerns ACLY. The settings on record: read-out: apparent Kd, compound concentrations: 100 nM and 1000 nM (sheet 'Samples'), n = 1.
The next assay relates to TTK. To be noted: read-out: apparent Kd, compound concentrations: 100 nM and 1000 nM (sheet 'Samples'), n = 1.
Another assay deals with CAMK2B. To be noted: read-out: apparent Kd, n = 1.
Where [1] appears, read: compound concentrations:100 nM and 1000 nM (sheet 'Samples').

SMILES strings stand for the structures. Like-named read-outs stand apart in the source and are kept apart here.

For the compound `CCN(CC)CCOc1ccc(Nc2ncc3cc(-c4c(Cl)cccc4Cl)c(=O)n(C)c3n2)cc1` [SB-601273], in the assay with WEE1 (setting [1]), the potency estimated from few doses is 171 nM.
Turning to `Nc1nc(-c2ccc3c(N)n[nH]c3c2)cc(N2CCCCC2)n1` [GSK2228768A], the potency estimated from few doses is 1380 nM in the assay with NME2;NME2P1 (setting [1]) and 2040 nM with SMC4 (setting [1]).
Turning to `COc1cc(Nc2ccnc3cc(-c4ccncc4)ccc23)cc(OC)c1OC.Cl` [GW494610A], the potency estimated from few doses in the assay with BMPR2 (CATDS: 2.09550401545208E-2) was 2200 nM.
`COc1cc(Nc2nccc(N3CCC(NC(=O)C4COc5ccccc5O4)C3)n2)cc(OC)c1OC` (stereo not drawn) [GSK1379761A]: the potency estimated from few doses with DYNC1LI1 (CATDS: 0.20239822738500499) was 2020 nM.
Turning to `O=C1N=C(NCc2cccs2)SC1Cc1ccc2ncccc2c1` (stereo not drawn) [RO4629078-000], in the assay on PKN1 (compound concentrations: 100 nM and 1000 nM (sheet 'Samples'), CATDS: 8.6120949637054304E-3), the potency estimated from few doses was 1010 nM.
`CS(=O)(=O)Cc1ccc(Nc2nccc(-c3c(-c4cccc(NC(=O)C5CCCCC5)c4)nn4ncccc34)n2)cc1` [GSK350559A]: in the assay on MET (setting [1]), the potency estimated from few doses was 1780 nM.
Turning to `Cc1ccc(O)cc1Nc1ccnc2cc(-c3ccccn3)ccc12.Cl` [GW440139A], the potency estimated from few doses with SPR (CATDS: 2.8512814896169001E-2) is 683 nM.
For `CN1C(=O)c2ccccc2N(C)c2nc(Nc3cnn(C4CCNCC4)c3)ncc21` [XMD-17-51], the potency estimated from few doses in the assay on TAOK3 (CATDS: 4.0612086764621601E-2) is 78.3 nM.
As for `COc1ccc(Nc2nccc(N3CCC(NC(=O)Nc4ccc5c(c4)OCO5)C3)n2)cc1` (stereo not drawn) [GSK1379745A], in the assay with PIM1 (CATDS: 4.3475641275587597E-2), the potency estimated from few doses is 1260 nM.
Consider `CC(C)c1nc(-c2cccc(NS(=O)(=O)c3ccccc3)c2)c(-c2ccnc(Nc3ccc4c(c3)CN(C)CC4)n2)s1` [GSK1649598A], for which the potency estimated from few doses is 1570 nM in the assay on MAP4K3 (compound concentrations: 100 nM and 1000 nM (sheet 'Samples'), CATDS: 1.29423166532144E-2); 600 nM with TAOK3 (CATDS: 1.6812822211495999E-2).
Regarding `CCc1nc(-c2cccc(N(C)S(=O)(=O)c3ccccc3)c2)c(-c2ccnc(Nc3ccc(N4CCN(C(C)=O)CC4)nc3)n2)s1` [GSK1645895A], in the assay with TP53RK (compound concentrations: 100 nM and 1000 nM (sheet 'Samples'), CATDS: 0.13765543946778), the potency estimated from few doses is 1940 nM.
With `CNc1nccc(-c2c(-c3ccc(F)cc3)ncn2C2CCN(C)CC2)n1` [SB-222903], the potency estimated from few doses in the assay on CIT (setting [1]) was 670 nM.
For `COc1cc2ncn(-c3cc(OCc4cccs4)c(C(N)=O)s3)c2cc1OC` [GSK312948A], the potency estimated from few doses in the assay on ADK (setting [1]) was 863 nM.
`Cn1cc(-c2cnc(N)c3c(-c4ccc5c(c4)CCN5C(=O)Cc4ccccc4)csc23)cn1` [GSK2593074A]: the potency estimated from few doses in the assay on MAP4K3 (setting [1]) is 1570 nM.
For `CN1CCc2ccc(Nc3nccc(-c4c(-c5cccc(NC(=O)c6c(F)cccc6F)c5)nc5ccccn45)n3)cc2C1.Cl` [GSK1010829B], the potency estimated from few doses with TAOK3 (CATDS: 3.3504953987682898E-2) is 1490 nM.
Turning to `N#Cc1cccc(Nc2nccc(-c3cnn4ncccc34)n2)c1` [GW778894X], the potency estimated from few doses in the assay on CDK9 was 3.72 nM.
On to `CC(=O)c1c(-c2ccncc2)[nH]c(-c2ccncc2)c1C` [GW493036X], for which the potency estimated from few doses was 1760 nM in the assay with ADK (setting [1]), 154 nM in the assay on CDK9 and 173 nM in the assay with CIT (setting [1]).
`CNC(=O)c1ccccc1Nc1nc(Nc2cccc(CS(C)(=O)=O)c2)ncc1C.O=CO` [GSK1520489A]: the potency estimated from few doses in the assay on BMPR2 (CATDS: 1.16298732818768E-2) was 672 nM; with MET (compound concentrations: 100 nM and 1000 nM (sheet 'Samples'), CATDS: 7.7828561887260297E-2) it was 12.2 nM; in the assay on SPR (CATDS: 1.1311991214782401E-2) it was 749 nM; in the assay on WEE1 (compound concentrations: 100 nM and 1000 nM (sheet 'Samples'), CATDS: 2.0722471674581099E-2), 127 nM.
In the case of `O=S(=O)(CCOCc1ccc(-c2ccc3ncnc(Nc4ccc(OCc5cccc(F)c5)c(Cl)c4)c3c2)o1)c1ccccc1` [GW615311X], in the assay with PIM1 (CATDS: 3.06146278904708E-2), the potency estimated from few doses was 1120 nM.
Take `COc1cc2ncn(-c3cc(OCc4ccncc4)c(C(N)=O)s3)c2cc1OC` [GSK336313A]: in the assay on PLK1 (setting [1]), the potency estimated from few doses was 686 nM.
With `CC(C)c1nc(-c2ccc(F)c(NS(=O)(=O)c3c(F)cccc3F)c2)c(-c2ccnc(Nc3ccc(N4CCOCC4)nc3)n2)s1` [GSK1804250A], the potency estimated from few doses in the assay with PRKD1 (setting [1]) is 1140 nM.
For `CC(=O)N1CCN(c2ccc(Nc3nccc(-c4sc(C(C)C)nc4-c4cccc(NS(=O)(=O)c5cccc(Cl)c5)c4)n3)cn2)CC1` [GSK1660437A], in the assay with ACLY (CATDS: 3.7699367281675798E-2), the potency estimated from few doses was 1770 nM.
On to `Nc1ncc(-c2cn[nH]c2)c2scc(-c3ccc4c(c3)CCN4C(=O)Cc3ccccc3)c12` [GSK2593067A], for which the potency estimated from few doses with MAP4K3 (compound concentrations: 100 nM and 1000 nM (sheet 'Samples'), CATDS: 5.6013670337788E-2) is 2210 nM.
Turning to `CN1CCN(Cc2ccc(NC(=O)Nc3ccc(N(C)c4ccnc(Nc5ccc(CS(C)(=O)=O)cc5)n4)cc3)cc2)CC1.Cl` [GW827654A], the potency estimated from few doses with MET (compound concentrations: 100 nM and 1000 nM (sheet 'Samples'), CATDS: 3.7030406739302302E-2) is 1380 nM.
As to `O=C1NC(=O)C(c2cccc(Cl)c2)=C1Nc1ccc(O)c(Cl)c1` [SB-409514], the potency estimated from few doses was 1000 nM in the assay on ACLY (CATDS: 0.38429140901440101); 1760 nM in the assay with SMC4 (compound concentrations: 100 nM and 1000 nM (sheet 'Samples'), CATDS: 0.290936381936651).
As for `Fc1cccc(COc2ccc(Nc3ncncc3C#Cc3ccccc3)cc2Cl)c1` [GW651576X], the potency estimated from few doses with DYNC1LI1 (CATDS: 4.5527640720115801E-2) was 2220 nM; in the assay on TTK (CATDS: 4.4346947520248398E-2) it was 2370 nM.
With `NC(=O)c1sc(-n2cnc3ccc(C(F)(F)F)cc32)cc1OCc1ccccc1Br` [GW853606X], in the assay on PLK1 (compound concentrations: 100 nM and 1000 nM (sheet 'Samples'), CATDS: 0.32728933930944998), the potency estimated from few doses was 1020 nM.
For the compound `COc1cc(N2CCN(C(C)C)CC2)ccc1Nc1nc(Nc2cccc(F)c2C(=O)O)c2cc[nH]c2n1` [GSK1819799A], the potency estimated from few doses in the assay with ACLY (CATDS: 4.2702759645578299E-2) was 2000 nM; in the assay on PIM1 (CATDS: 4.9008652633002601E-2) it was 1330 nM; with SPR (CATDS: 4.2652137830011101E-2), 2000 nM; in the assay with TTK (CATDS: 6.5910432506735395E-2), 662 nM.
Turning to `COc1cccc(C2=C(c3cn(C)c4c(C)cccc34)C(=O)NC2=O)c1` [RO3301012-000], in the assay with CAMK2B (compound concentrations: 100 nM and 1000 nM (sheet 'Samples'), CATDS: 0.15582522082394101), the potency estimated from few doses is 642 nM.
Turning to `COc1ccc(C2=C(c3cn(C)c4ccccc34)C(=O)NC2=O)cc1OC` [RO3206363-000], the potency estimated from few doses with PRKD1 (compound concentrations: 100 nM and 1000 nM (sheet 'Samples'), CATDS: 5.5883212244700199E-2) is 347 nM.
With `COc1ccc(Nc2nccc(N3CCC(NC(=O)Nc4cccc(OC)c4)C3)n2)cc1` (stereo not drawn) [GSK1379742A], the potency estimated from few doses was 1070 nM in the assay on ADK (compound concentrations: 100 nM and 1000 nM (sheet 'Samples'), CATDS: 0.15674492121070999); 2270 nM in the assay on TP53RK (compound concentrations: 100 nM and 1000 nM (sheet 'Samples'), CATDS: 0.10793216189185099).
With `Cl.Oc1ccc2ncnc(Nc3ccc(OCc4ccccc4)cc3)c2c1` [GI262866A], the potency estimated from few doses in the assay with CAMK2B (setting [1]) is 391 nM.
With `Cc1[nH]nc2c1N=C(c1ccccc1Cl)c1cc([N+](=O)[O-])ccc1N2` [RO0274406-000], the potency estimated from few doses with NME2;NME2P1 (compound concentrations: 100 nM and 1000 nM (sheet 'Samples'), CATDS: 6.5363052061215496E-2) is 1680 nM.
With `COc1cc(F)c(F)c(F)c1C(=O)c1cnc(NC2CCN(S(C)(=O)=O)CC2)nc1N` [RO4600703-000], in the assay with CDK9, the potency estimated from few doses was 349 nM.
As to `COc1ccc(-c2nn3ncccc3c2-c2ccnc(Nc3ccc4c(c3)OCCO4)n2)cc1` [GW827106X], in the assay on TTK (CATDS: 4.8165403785390797E-2), the potency estimated from few doses is 1630 nM.
As for `Cc1ccc(NC(=O)Nc2ccccc2)cc1-c1ccc(C(=O)Nc2ccncc2)cc1` [GSK1398471A], the potency estimated from few doses with PRKD1 (compound concentrations: 100 nM and 1000 nM (sheet 'Samples'), CATDS: 0.105821439316495) was 1680 nM.
Consider `Cn1cc(C2=C(c3cccc([N+](=O)[O-])c3)C(=O)NC2=O)c2ccccc21` [RO0317474-000], for which the potency estimated from few doses in the assay with CAMK2B (compound concentrations: 100 nM and 1000 nM (sheet 'Samples'), CATDS: 0.20512519327704001) was 717 nM.
Turning to `COc1cc2ncn(-c3cc(OCc4sccc4Cl)c(C(N)=O)s3)c2cc1OC` [GSK448459A], in the assay on PLK1 (setting [1]), the potency estimated from few doses was 81.2 nM.
For the compound `Nc1c(C(=O)c2ccccc2)cnn1-c1ccc(F)cc1` [RO1151246-000], the potency estimated from few doses in the assay with TP53RK (setting [1]) is 1850 nM.
For `COc1ccc(C2=NC(c3ccc(Cl)cc3F)C(C(=O)Nc3ccc4[nH]ncc4c3)=C(C)N2)cn1.O=C(O)C(F)(F)F` (stereo not drawn) [GSK534913A], the potency estimated from few doses in the assay on PKN1 (setting [1]) was 2050 nM.
As to `Fc1ccc(-c2nn3ccccc3c2-c2ccncc2)cc1` [GW434756X], the potency estimated from few doses in the assay on CIT (compound concentrations: 100 nM and 1000 nM (sheet 'Samples'), CATDS: 6.8145894715466407E-2) was 1230 nM.
